# Screens from PubChem.
# A selection: hits, their analogues and other compounds. The true share with any hit is near 2.4%.
# PGK inhibitor = inhibitors of T. brucei phosphoglycerate kinase; Potency, µM (series often up to 57.5 µM), without a hit: top-dose activity change, negative = inhibition, usual class: inhibitors; AID 602233; PGK/GAPDH coupled, Kinase-Glo luminescence, 60 min; P07378; hit rate 0.043% among 380,000; also: % is scaled to controls: 0 for no effect and ±100 for the full control effect; nearly all actives have a fitted effect of over 60% in size
#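 Luminescent ATP detection (Kinase-Glo Plus) follows a 60-minute room-temperature incubation, with wells lacking PGK as controls. Buffer: 100 mM TEA (pH 7.6), 5 mM MgCl2, 0.01% Tween-20. Coupling enzyme GAPDH (100 nM final) supplies unstable 1,3-BPG in-well.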
# Tb PFK inh = blocks T. brucei phosphofructokinase. O15648. T. brucei PFK, ADP-Glo luminescence. Potency, µM (titrated, usually from 57.5 µM), inactives show at the highest dose activity, negative = inhibition, actives largely listed as inhibitors. hit rate 0.17% among 330,000. AID 485367;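 also: 0% = uninhibited 1x PFK enzyme wells and -100% = no-enzyme wells; nearly all actives have a fitted effect of over 60% in size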
#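 Luminescent ADP detection (ADP-Glo, two-step: ATP depletion then ADP-to-ATP conversion for luciferase) reported PFK activity after 45 min room-temperature reaction of 1.25 nM enzyme with 0.5 mM F6P and 0.1 mM ATP at pH 8.0.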
# PKM2 act = increases activity of human pyruvate kinase M2; AID 1631; hit rate 0.34% among 260,000; Potency, µM (top dose mostly 57.5 µM), inactives show at the highest dose activation, usual class: activators; purified PKM2, Kinase-Glo ATP luminescence, activation; response scale: 0% is enzyme alone, no compound; also: % is scaled to controls: 0 for no effect and ±100 for the full control effect; nearly all actives have a fitted effect of over 55% in size
# Target sequence (P14618 whole entry, looked up): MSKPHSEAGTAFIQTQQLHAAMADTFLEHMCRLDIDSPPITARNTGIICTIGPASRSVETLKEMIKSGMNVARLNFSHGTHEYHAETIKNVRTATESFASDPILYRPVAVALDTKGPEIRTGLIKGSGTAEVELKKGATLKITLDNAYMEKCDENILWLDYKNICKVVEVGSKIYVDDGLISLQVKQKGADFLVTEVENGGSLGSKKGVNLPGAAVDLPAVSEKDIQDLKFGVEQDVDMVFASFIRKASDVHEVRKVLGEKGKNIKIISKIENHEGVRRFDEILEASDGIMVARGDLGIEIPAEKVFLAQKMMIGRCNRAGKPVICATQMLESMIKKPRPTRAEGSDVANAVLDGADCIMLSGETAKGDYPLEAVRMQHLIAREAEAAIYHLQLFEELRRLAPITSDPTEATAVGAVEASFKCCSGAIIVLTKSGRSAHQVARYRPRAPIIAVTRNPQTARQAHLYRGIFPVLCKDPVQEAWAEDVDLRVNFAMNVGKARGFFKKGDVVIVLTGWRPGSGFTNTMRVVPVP
#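 Purified hPK-M2 (>95% pure) converted ADP (0.1 mM final) to ATP with 0.5 mM PEP in 50 mM imidazole pH7.2, KCl, MgCl2, Tween 20, BSA; 1 h at room temperature. ATP detected by Kinase-Glo luminescence.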
# Rango dissoc inh = inhibition of RanGTP-driven Rango-importin beta dissociation | Biochemical FRET Rango-importin beta, RanGTP-induced dissociation | hit rate 0.071% among 340,000 | O95149+P62826 | Potency, µM (doses to about 46.1 µM), for inactives: at the top dose activity change, negative = inhibition; calls by dose curve; also: % of control where 0% means no effect; nearly all actives have a fitted effect of over 45% in size
#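 Rango FRET biosensor (snurportin-1 IBB flanked by N-terminal EYFP and C-terminal CFP10) at 0.1 uM, with 0.25 uM importin beta in PBS, 1mM DTT, 0.02% Tween-20, 0.1% BSA. 0.6 uM Ran, 2mM GTP and 0.2 uM RCC1 were then added for 45 min at room temperature. Inhibition read as loss of FRET rise.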
# Rango complex inh = prevents formation of the Rango-importin beta complex; Q14974; Rango CFP/YFP FRET sensor + importin beta, 45 min; Potency, µM (highest dose often 92.2 µM), inactives show top-dose inhibition of complex formation; hit rate 0.031% among 340,000; AID 540263; calls by dose curve;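 also: 0% = DMSO wells and 100% = buffer wells lacking importin beta; nearly all actives have a fitted effect of over 15% in size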
#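 Inhibition scored from the CFP 486 nm/YFP 530 nm FRET ratio 45 min after adding 0.125 microM importin beta to 50 nM Rango biosensor preincubated 5 min with compound (room temperature, PBS with DTT, Tween-20, BSA). No-importin wells as positive control.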
# ELG1 repair inh = ELG1-dependent DNA repair inhibition; HEK293T ELG1-luciferase reporter, luminescence, 16 h; DNA damage induced by 5-fluorouridine; Potency, µM (highest dose often 46.1 µM), for the others: at the top dose activity change, negative = inhibition, actives largely listed as inhibitors; hit rate 2.3% among 330,000; also: % is scaled to controls: 0 for no effect and ±100 for the full control effect; nearly all actives have a fitted effect of over 55% in size
#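 Reporter activity after DNA damage by 5-fluorouridine is monitored. Compound-treated cells incubate 16 hr at 37 °C, then ONE-Glo is added for 30 min before luminescence reading.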
# Numbers without * were called inactive; i = inactive; ? = inconclusive; / = no result given; [ ] = remark or other dose. Unless noted, calls follow the shape of the dose curve; as a rule, active = well fitted curve in the direction sought with a large enough effect; inconclusive = small, poorly fitted or top-dose-only effect, or another doubt; inactive = no such curve, though single readings can be large; an effect the other way counts as inactive or inconclusive. Potency is read from the fitted curve at half-maximal effect.
SMILES,PGK inhibitor,Tb PFK inh,PKM2 act,Rango dissoc inh,Rango complex inh,ELG1 repair inh
CCOC(=O)c1ccc2c(c1)C1C=CCC1C(C(=O)O)N2 (stereo not drawn),/,19µM*,1.2%,/,/,6.0%
CCc1ccc2nc(N3CCN(C(=O)c4ccccc4)CC3)sc2c1,i,/,/,/,/,/
O=C(CN1CCN(c2ccccc2O)CC1)Nc1ccccc1C(=O)NCCc1ccccc1,i,-11.7%,/,4.9%,0.9%,?
CCCC(=O)N1CCN(c2ccc(NC(=O)c3cc4ccccc4o3)cc2Cl)CC1,-4.2%,-7.7%,2.6%,-11.1%,-1.5%,2.31µM*
O=C(/C=C/c1cccc([N+](=O)[O-])c1)Nc1cccc(NC(=O)c2cccs2)c1,-10.3%,-0.3%,-0.9%,2.2%,4.5%,18.4µM*
C#CCOCCOCCOCCNc1nc(N2CCN(C(=O)[C@H]([C@@H](C)CC)n3cc([C@@H](N)CO)nn3)CC2)nc(N2CCN(C(=O)[C@H](Cc3cc4ccccc4[nH]3)n3cc([C@@H](N)Cc4ccc(O)cc4)nn3)CC2)n1,/,4.4%,8.4%,/,/,4.6%
Cc1csc(=O)n1CC(=O)Nc1ccc(C(C)C)cc1,i,-5.3%,/,-2.3%,-0.1%,?
O=C(N/N=C/c1coc2ccc(Cl)cc2c1=O)c1ccncc1,-3.6%,1.7%,-1.9%,25.0%,3.3%,16.4µM*
C=CCn1c(SCC(=O)Nc2cc3oc4ccccc4c3cc2OC)nnc1-c1cnccn1,-7.4%,-3.7%,-9.3%,-0.5%,5.6%,11.6µM*
c1ccc(-c2cc(-c3nc4ccccc4[nH]3)c3ccccc3n2)cc1,-3.7%,-2.1%,0.5%,21.1%,-0.3%,20.6µM*
Cc1ccc(OCc2cc(C(=O)N(C)Cc3cnn(-c4ccccc4C)c3)no2)cn1,-1.8%,-2.1%,-0.7%,16.9%,4.1%,?
Nc1c(N(CCC2=CCCCC2)C(=O)c2ccc([N+](=O)[O-])o2)c(=O)[nH]c(=O)n1Cc1ccccc1,2.9%,-27.1%,/,-13.0%,?,-14.1%
CCOc1ccccc1C(=O)N1CCC(n2nnc3cc(C(F)(F)F)ccc32)CC1,0.3%,-4.4%,-3.0%,-8.1%,-4.1%,20.6µM*
COc1ccc(-c2cn[nH]c2-c2ccc(OCc3ccccc3)cc2O)cc1,8.2%,0.5%,3.0%,7.8%,-0.5%,20.6µM*
O=C(CNC(=O)N1CC(=O)Nc2ccccc21)Nc1cccc(F)c1,3.4%,-0.1%,/,-7.2%,-2.0%,14.5%
COCCNC(=O)CCN1C(=O)c2cccnc2Oc2ccc(C)cc21,10.5%,/,/,/,/,/
COc1ccc(N2CCN(C(=O)C3CCCN(S(=O)(=O)c4ccc(F)cc4)C3)CC2)cc1 (stereo not drawn),-0.4%,2.0%,0.7%,-3.1%,2.5%,?
CC(C)OC(=O)N(C)C[C@@H]1OCc2cnnn2CCCC(=O)N([C@H](C)CO)C[C@@H]1C,-10.0%,/,/,/,/,/
CC(=O)c1ccc(N2CCN(C(=O)/C=C/c3ccc(S(=O)(=O)NCc4ccco4)cc3)CC2)cc1,-9.2%,-3.4%,-1.1%,-18.3%,1.6%,7.3µM*
Cn1c(C(=O)N2CCN(c3ncccn3)CC2)cc2c(=O)n(C)c3ccccc3c21,8.5%,3.3%,14.7%,-0.8%,-3.9%,9.2µM*
CCOc1ccc(Br)cc1S(=O)(=O)Nc1cccnc1,i,0.4%,/,0.2%,-1.6%,10.3%
COc1ccc(OC)c(Nc2c3ccccc3nc3ccccc23)c1,0.1%,-14.4%,/,-21.8%,4.0%,11.6µM*
O=C(Nc1ccc2nc(N3CCOCC3)sc2c1)c1ccccc1,5.6%,-7.6%,/,17.1%,-3.2%,-1.8%
Cc1ccc(-n2[nH]c(C)c(/C=N/Nc3ccc([N+](=O)[O-])cc3[N+](=O)[O-])c2=O)cc1C,?,-0.8%,-32.9%,0.6%,-0.5%,10.3µM*
O=c1[nH]c(S)nc2sc3c(c12)CCCC3,-4.6%,-5.8%,-8.9%,18.4%,-7.5%,6.1%
SMILES,PGK inhibitor,Tb PFK inh,PKM2 act,Rango dissoc inh,Rango complex inh,ELG1 repair inh
C/C(=N\NC(=O)c1ccc(Cn2cc(Br)cn2)o1)c1cccc(NC(=O)C(C)C)c1,5.2%,1.7%,-0.6%,17.0%,0.0%,5.8µM*
Cc1cc(NC(=O)c2c(F)cccc2Cl)n(-c2nc3ccccc3[nH]2)n1,-1.1%,2.4%,-14.5%,15.0%,-2.9%,20.6µM*
O=C(c1ccc(NS(=O)(=O)c2ccc(F)cc2)cc1)N1CCCCC1,-2.2%,-11.3%,/,29.7%,-0.1%,10.0%
COc1ccc(NC(=O)COC(=O)c2c3c(nc4ccccc24)CCCC3)cc1Cl,3.2%,-4.3%,-3.5%,-2.4%,-0.5%,18.4µM*
Cc1cc2c(cc(C(=O)OC(C(=O)NCc3ccco3)C(C)C)n2C)o1 (stereo not drawn),/,0.2%,-3.4%,-2.2%,-1.6%,23.1µM*
Cc1ccc(CCNS(=O)(=O)c2c(C)nc3sc(C)c(C)n3c2=O)cc1,4.5%,/,/,/,/,/
CC(C)N(C(=O)[C@H]1CC(CC(=O)NCCc2ccccn2)C(=O)N2CCc3c([nH]c4ccccc34)[C@]12C)C(C)C (stereo partly drawn),i,-4.1%,/,4.7%,-4.2%,2.5%
O=C(C1=C[C@H](C2CC2)C[C@H](OCc2ccc(CO)cc2)O1)N1CCN(Cc2ccc3c(c2)OCO3)CC1,1.7%,-0.4%,0.7%,1.8%,-4.1%,6.51µM*
CCOC(=O)c1[nH]c(Cc2[nH]c(C(=O)OCC)c(C)c2CCC(=O)OC)c(CCC(=O)OC)c1C,-5.0%,2.6%,3.2%,-13.1%,-0.3%,18.4µM*
CC(=O)NC(c1cc(F)c2cccnc2c1O)C(C)C (stereo not drawn),/,-5.1%,/,/,/,/
Cc1c(C(=O)N2CCN(c3ccccc3)CC2)sc2ncnc(N3CCN(c4ccccn4)CC3)c12,i,0.9%,3.4%,3.0%,-3.7%,0.4%
COc1cccc(NC(=O)CN(C)C(=O)/C=C/c2cn(Cc3ccccc3)nc2-c2cccnc2)c1,1.2%,4.1%,/,1.4%,-2.4%,14.6µM*
CC(C)(C)[C@H]1C=C(C(=O)N2CCN(Cc3ccc4c(c3)OCO4)CC2)O[C@@H](OCc2ccc(CO)cc2)C1,-5.6%,0.5%,0.2%,-8.6%,0.0%,5.17µM*
